Experimental data reported in PubChem BioAssay (NCATS).
Inconclusive results are not listed. Activity calls are given as the source filed them. Calls follow the shape of the dose curve; as a rule, active = well fitted cell-killing curve with a large enough effect; inconclusive = small, poorly fitted or top-dose-only effect; inactive = no such curve, though single readings can be large or run the other way.

Assay: Cell Viability - LYMP2-001 (AID 921);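 also: 0% = DMSO only and full inhibition = tetraoctylammonium bromide control wells; nearly all actives have a fitted effect of over 70% in size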
Settings: LYMP2-001 lymphoblastoid cell viability; series mostly up to 92.2 µM; activity change, negative = cytotoxic: at the top concentration
Outline: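 Cellular ATP loss read by luciferase luminescence after 24 h compound exposure at 37 C in complete medium. LYMP2-001 lymphoblastoid cells, 2500/well; qHTS concentration-response data fitted with Hill equation for AC50.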

| Structure (SMILES) | activity change, negative = cytotoxic |
| --- | --- |
| CC(C#N)CCC#N (stereo not drawn) | -12.3% (inactive) |
| Nc1cc(Cl)ccc1Cl | 9.61% (inactive) |
| Nc1cccc(Cl)c1 | -10% (inactive) |
| ClCc1ccccc1 | 2.73% (inactive) |
| CCC/C=N/O | -9.17% (inactive) |
| COc1c(C(C)(C)C)cc([N+](=O)[O-])c(C)c1[N+](=O)[O-] | 1.69% (inactive) |
| C=CCOCC1CO1 (stereo not drawn) | -3.47% (inactive) |
| c1ccoc1 | 6.06% (inactive) |
| Clc1ccccc1 | -8.2% (inactive) |
| ClC(Cl)(Cl)C(Cl)(Cl)Cl | -6.36% (inactive) |
| CCOC(=O)C1OC1(C)c1ccccc1 (stereo not drawn) | -3.85% (inactive) |
| C/C=C/CC#N | -25.3% (inactive) |
| ClC(Cl)C(Cl)Cl | -12% (inactive) |
| C=CCCl | -4.76% (inactive) |
| Oc1c(Cl)cccc1Cl | -9.95% (inactive) |
| Brc1cccc(-c2ccccc2)c1 | -7.36% (inactive) |
| C=CCO | 2.63% (inactive) |
| OCCCCO | 2.42% (inactive) |
| Nn1cnnc1 | -16.2% (inactive) |

| Structure (SMILES) | activity change, negative = cytotoxic |
| --- | --- |
| BrCCc1ccccc1 | 5.95% (inactive) |
| Cc1ccccc1[N+](=O)[O-] | -7.92% (inactive) |
| CCCCOC(=O)c1ccccc1N | 13.6% (inactive) |
| Clc1cc(Cl)c(Cl)c(Cl)c1 | -12.5% (inactive) |
| Cc1ccc(N)c(C)c1 | -3.16% (inactive) |
| C1CC2OC2CC1C1CO1 (stereo not drawn) | -1.48% (inactive) |
| CN(C)C(=O)Cl | -0.587% (inactive) |
| CC(=O)NNc1ccccc1 | -0.531% (inactive) |
| Cc1ccc(N=C=O)cc1N=C=O | -8.82% (inactive) |
| O=C(Cl)OCc1ccccc1 | 1.86% (inactive) |
| C=CC(=O)OC | -13.7% (inactive) |
| CCN(CC)N=O | 0.205% (inactive) |
| OCC(Cl)CCl (stereo not drawn) | -3.44% (inactive) |
| CC(C)CON=O | -12.8% (inactive) |
| CC[N+](=O)[O-] | 1.18% (inactive) |
| CC(C)(Cl)[N+](=O)[O-] | -11.5% (inactive) |
| C[N+](=O)[O-] | -1.08% (inactive) |
| CC(C)OC(=O)Cc1ccccc1 | -3.8% (inactive) |
| ClCC(Br)CBr (stereo not drawn) | 9.62% (inactive) |
